DRD3 antagonist = antagonists of human D3 dopamine receptor; D3R cells, DiscoveRx beta-arrestin luminescence, antagonist mode; active compounds read low; max response, negative = inhibition, %; 360,000 tested, 2.5% active; AID 652054; in the data active = max response below about -50%; note: % is set by controls: 0 for no effect and ±100 for the full control effect
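Cells plated overnight at 1500 cells/well, then exposed to library compounds with dopamine controls for 90 minutes at 37 degrees C. DiscoveRx reagent added for 30–60 minutes at room temperature; luminescence read, quantitative HTS format.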
D1 antag = human D1 dopamine receptor antagonism; 360,000 tested, 3.2% active; P21728; activity change, negative = inhibition, % at 10 µM; HEK293 TREx D1 cells, calcium flux, dopamine EC80; active compounds read low; AID 504652; in the data active = activity change below about -30%; note: % is set by controls: 0 for no effect and ±100 for the full control effect
Target sequence (P21728 whole entry, looked up): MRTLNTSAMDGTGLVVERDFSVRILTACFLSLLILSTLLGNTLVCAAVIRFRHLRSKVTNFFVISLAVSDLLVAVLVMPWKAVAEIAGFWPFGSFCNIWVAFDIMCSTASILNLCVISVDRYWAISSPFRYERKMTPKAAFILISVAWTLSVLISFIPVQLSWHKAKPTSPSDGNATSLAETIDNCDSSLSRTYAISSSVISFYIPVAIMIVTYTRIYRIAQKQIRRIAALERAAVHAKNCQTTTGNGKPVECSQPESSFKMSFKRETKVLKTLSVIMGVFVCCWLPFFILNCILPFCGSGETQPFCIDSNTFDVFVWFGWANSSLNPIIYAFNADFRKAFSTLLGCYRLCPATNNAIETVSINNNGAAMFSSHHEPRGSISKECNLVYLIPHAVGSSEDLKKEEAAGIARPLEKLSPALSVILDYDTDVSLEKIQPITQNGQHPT
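Antagonism measured as reduced calcium response to an EC80 dopamine addition following 180 s compound pre-read; cells were inducible HEK293 Trex D1 plated overnight at 30 C, read kinetically at 1 cycle/sec.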
DRD3 agonist = agonists of human D3 dopamine receptor; P35462; D3R DiscoveRx beta-arrestin cells, luminescence, 90 min; max activation, %; 410,000 tested, 0.58% active; in the data active = max activation above about 30%; note: 0% is about no effect
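Cells at 1500/well, incubated overnight, then treated with pinned compounds (dopamine as control) for 90 min at 37 degrees C. DiscoveRx reagent added for 30 - 60 minutes at room temperature; luminescence read.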
D1 agonist = human D1 receptor agonism; 360,000 tested, 1% active; HEK293 T-REx D1 cells, calcium flux, agonist mode; activation, % at 2 µM; in the data active = activation above about 30%; note: 0% is about no effect
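Agonism was scored from calcium flux recorded over 180 s (1 read/s) after pintool compound addition, following a 10-cycle baseline. Cells were inducible force-coupled HEK293 TREx D1, plated overnight at 30 C and loaded with no-wash calcium dye.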
D1 potentiator = potentiators of human D1 dopamine receptor; AID 504651; HEK293 TREx D1 cells, calcium flux, dopamine EC20 potentiation; potentiation, % at 10 µM; 360,000 tested, 0.036% active; in the data active = potentiation above about 30%; note: 0% is about no effect
An asterisk follows results filed as active; ? = inconclusive; · = no result given. Shown are actives, neighbours in structure and some others; about 6.1% of the full set was active somewhere.

SMILES	DRD3 antagonist	D1 antag	DRD3 agonist	D1 agonist	D1 potentiator
Cc1cc(-c2ccc(C)c(S(=O)(=O)N(C)c3ccc(C)c(C)c3)c2)on1	·	-26	7	9	-5
O=C(NCc1ccc(F)cc1)c1cc(C2CCCN(C(=O)c3cccs3)C2)on1 (configuration not stated)	-1	·	-1	·	·
COc1cccc(C(C(=O)NC2CCCC2)N(C(=O)c2ccco2)c2ccccc2F)c1OC (configuration not stated)	10	-1	-6	-1	1
Cn1c(=O)n(CC#N)c2ccccc21	9	5	1	3	-3
O=C1CCN(Cc2cccnc2)CCN1[C@H](CO)Cc1ccccc1	-67*	-5	-31	1	-1
CNC(=O)c1nnsc1S(=O)c1ccc(Cl)cc1 (configuration not stated)	-55*	2	-22	2	4
Cc1ccc(CNC(=O)c2ccc3c(c2)NC(=O)C(CS(=O)(=O)Cc2ccc(F)cc2)N3)cc1 (configuration not stated)	·	-7	-2	3	-6
Cc1c(-c2csc(N)n2)cnn1C	4	7	42*	2	-1
Cc1ccc(S(=O)(=O)N2CCC(c3ccncc3)CC2)c(C)c1	·	-34*	-8	15	-2
Cc1nc2cccnc2n1-c1cccc(C(=O)N2CCN(c3cccc(Cl)c3)CC2)c1	·	-32*	2	5	-4
CN(C)C(=O)C(=O)c1c(-c2ccccc2)cc2ccccn12	13	-8	2	0	0
COc1ccc(S(=O)(=O)Nc2ccc3c(c2)CCCN3S(=O)(=O)c2ccc(C)cc2)cc1F	·	-5	7	4	0
COCCCc1cc(F)c(S(=O)(=O)N2CCN(S(=O)(=O)c3ccc4c(c3)OCCO4)CC2)cc1F	·	-2	·	3	-2
CC(=O)Nc1ccc(Nc2cc(C)nc3c(-c4ccccc4)c(C)nn23)cc1	5	-30*	5	4	8
N#Cc1cc2ccccc2nc1N	-26	11	-6	2	1
CC(C)(C)c1ccc(OCC(=O)NC(Cc2c[nH]c3ccccc23)C(=O)O)cc1 (configuration not stated)	·	13	-3	49*	-1
O=C(Cc1c(O)c2ccccc2[nH]c1=O)N(Cc1ccccc1)Cc1ccccc1	-13	0	2	1	-9
O=C(c1nc2ccc(Cl)cn2c1CN1CCC(O)CC1)N1CCc2ccccc2C1	-15	39	-6	1	-1
CCNC(=O)C1(C)CCCN(Cc2csc(-c3ccc(Cl)cc3)n2)C1 (configuration not stated)	-20	·	-14	·	·
COc1ccccc1C(=O)Nc1c(C(=O)c2ccccc2)oc2ccccc12	·	22	-1	4	6
Cc1ccc(F)cc1NC(=O)CSc1nc(-c2cccs2)cc(C(F)(F)F)n1	·	6	4	1	4
Cc1ccc(NS(=O)(=O)c2cccc(C(=O)NCC(c3ccco3)N3CCCC3)c2)cc1 (configuration not stated)	?	13	-22	44*	·
CCOc1ccccc1NC(=O)Cn1c(=O)ccc2cc(S(=O)(=O)N3CCCC3)ccc21	·	13	-9	3	-4
c1cc2c(cc1CN1CCOCC1)OCO2	0	-16	-28	1	1
CCOC(=O)c1sc(NC(C)=O)cc1C	0	3	-9	0	-14
SMILES	DRD3 antagonist	D1 antag	DRD3 agonist	D1 agonist	D1 potentiator
CCn1cc(C(=O)NCc2ccccc2)c(=O)c2cc(S(=O)(=O)N3CCOCC3)ccc21	·	0	-2	1	1
O=C(C1=C(O)C(=O)N(CC2CCCO2)C1c1ccccc1)c1ccco1 (configuration not stated)	8	-6	2	1	12
CC1CC1C(=O)OCC(=O)NC(=O)c1ccc(C(C)(C)C)cc1 (configuration not stated)	19	·	39*	·	·
O=C1CCCc2cc(S(=O)(=O)N3CCCC(C(=O)NCc4ccc(Cl)cc4)C3)ccc2N1 (configuration not stated)	·	-12	2	-1	-6
Cc1cc(C)n2ncc(C(=O)O)c2n1	4	-46*	1	-1	-3
CCc1ccc(C2N3CC4(C)CN2CC(c2ccccc2)(C3)C4=O)cc1 (configuration not stated)	·	10	3	0	-2
CCOc1ccc(NS(=O)(=O)c2ccc(NC(=S)NC(C)=O)cc2)cc1	-27	-11	-9	95*	-5
CC(C)C[C@H]1CN(CCCC[C@H]2CNC(=O)C(=O)N2CCc2ccccc2)C(=O)C(=O)N1Cc1ccccc1	-18	·	-3	·	·
CC(=O)Nc1ccc(S(=O)(=O)N2CCN=C2SCc2ccc(F)cc2)cc1	22	-26	3	37*	-20
Cc1nn(-c2ccccc2)c(C)c1NC(=O)COc1ccc2ccccc2c1	21	-11	31*	15	-2
Cc1ccc(-n2c(CCc3nc4ccccc4[nH]3)n[nH]c2=S)cc1	-51*	7	-19	4	-3
COc1cccc(NC(CNS(=O)(=O)c2ccc(C)cc2)c2ccccc2)c1 (configuration not stated)	·	-7	5	2	-2
COc1ccccc1C(=O)Nc1nnc(SCc2cc(=O)c3cc(Cl)ccc3[nH]2)s1	·	-7	-18	0	3
O=C(OCc1nc2ccccc2s1)c1cccc(S(=O)(=O)N2CCOCC2)c1	-19	-2	5	1	-6
Cc1ccc(Cl)cc1NC(=O)Nc1nnc(N(C)Cc2ccccc2)s1	·	-8	-8	0	-2
CCN(CC)c1ccc2cc(-c3nnc(-c4ccccc4)o3)c(=O)oc2c1	2	-5	-8	244*	6
O=C(CN1CCOCC1)Nc1nc2ccc([N+](=O)[O-])cc2s1	-85*	-24	-22	5	-4
CCN(CC)S(=O)(=O)c1ccc2c(c1)c(=O)c(C(=O)N1CCN(c3cccc(C)c3)C(C)C1)cn2C (configuration not stated)	·	-4	-10	1	7
CCCS(=O)(=O)N1CCCC(C(=O)NCCCN2CCN(c3cccc(Cl)c3)CC2)C1 (configuration not stated)	-25	-24	0	2	-12
CCOc1ccc(NC(=O)CSc2nnc(CNC(=O)C34CC5CC(CC(C5)C3)C4)n2CC)cc1	·	13	-2	1	-3
Cc1ccccc1NC(=O)C1CCC(CNS(=O)(=O)c2ccc3c(c2)C(C)(C)C(=O)N3C)CC1 (configuration not stated)	·	1	-6	4	-3
CCN(CC(=O)Nc1ccccc1C(F)(F)F)C(=O)CN1C(=O)NC2(CCCCC2)C1=O	2	9	4	1	-4
COc1ccc(-c2cc(C)nc(SCc3cccc(C(=O)O)c3)n2)cc1	13	-13	-8	4	-3
CCC(C)NC(=O)c1ccccc1NC(=O)C(C)N(c1ccccc1)S(C)(=O)=O (configuration not stated)	7	8	2	2	0
O=[N+]([O-])c1cccc(/C=N/Nc2nc(NCc3ccccc3)nc(N3CCOCC3)n2)c1O	-138*	-11	-37	1	-6

Source: PubChem BioAssay (National Center for Advancing Translational Sciences (NCATS))
